Shown are actives, neighbours in structure and some others; about 4.6% of the full set was active somewhere.
D1 antagonist: blocks dopamine activation of the human D1 receptor. P21728. HEK293 TREx D1 cells, calcium flux, dopamine EC80; active compounds read low. activity change, negative = inhibition, % at 10 µM. 360,000 tested, 3.2% active. AID 504652; in the data active means activity change below about -30%; further: on the % scale 0 is the no-effect control and ±100 the full control effect
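Tetracycline-induced HEK293 T-REx cells with force-coupled D1 receptor were loaded with a no-wash calcium dye. Compound was added after a 10 s baseline and read kinetically for 180 s; EC80 dopamine was then added and calcium flux followed another 180 s.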
TRHR ag: TRH receptor (human) agonism. activation, % at 2 µM. P34981. TRHR cells, calcium flux fluo-8, FDSS agonist mode. AID 493084. 360,000 tested, 0.18% active; further: 0% is about no effect
Target sequence (P34981 whole entry, looked up): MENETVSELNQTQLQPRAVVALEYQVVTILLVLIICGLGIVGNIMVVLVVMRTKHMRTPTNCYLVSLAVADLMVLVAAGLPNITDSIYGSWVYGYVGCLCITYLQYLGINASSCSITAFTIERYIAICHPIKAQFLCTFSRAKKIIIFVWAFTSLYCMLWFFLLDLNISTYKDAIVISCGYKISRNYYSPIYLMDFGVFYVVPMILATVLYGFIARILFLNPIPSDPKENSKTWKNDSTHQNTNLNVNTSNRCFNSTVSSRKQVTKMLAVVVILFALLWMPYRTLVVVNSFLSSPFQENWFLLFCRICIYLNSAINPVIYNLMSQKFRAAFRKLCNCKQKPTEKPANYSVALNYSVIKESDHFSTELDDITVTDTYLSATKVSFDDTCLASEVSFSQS
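Agonist-mode FDSS calcium read (Ex 480/Em 530, 1 s cycles) in 1536-well TRHR cells with fluo-8 dye, after 10-cycle baseline and 23 nL compound addition; TRH at EC20 (10 nM final) added afterwards for the enhancer phase.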
TRHR PAM: allosterically enhances the human TRH receptor. TRHR cells, fluo-8 calcium fluorescence, EC20 TRH enhancement. enhancement, % at 2 µM. 360,000 tested, 0.66% active; in the data active means enhancement above about 30%; further: 0% is about no effect
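TRHR-expressing cells loaded with fluo-8 calcium dye were read kinetically (ex 480/em 530) during compound addition, then stimulated with an EC20 of TRH (10 nM final). Enhancement of the Gq-mediated intracellular calcium response was scored.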
D1 agonist: human D1 receptor agonism | P21728 | HEK293 T-REx D1 cells, calcium flux, agonist mode | activation, % at 2 µM | 360,000 tested, 1% active; further: 0% is about no effect
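Inducible HEK293 T-REx D1 cells, force-coupled to calcium signalling, were plated at 4000 cells/well with tetracycline and held overnight at 30 C. After no-wash calcium dye loading, compound-evoked calcium rise over 180 s flagged agonists.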
D1 potentiator: enhances dopamine response at the human D1 receptor | potentiation, % at 10 µM | 360,000 tested, 0.036% active | HEK293 TREx D1 cells, calcium flux, dopamine EC20 potentiation; in the data active means potentiation above about 30%; further: 0% is about no effect
Starred values were filed as active, the others as inactive; x = no result given. Unless noted, no stated cut-off is given here; in the data, active means activation above about 30%; inactive means the rest.

SMILES	D1 antagonist	TRHR ag	TRHR PAM	D1 agonist	D1 potentiator
CCN1CCC(N(Cc2cccc(OC)c2)C(=O)Nc2cccc(C)c2C)CC1	4	1	8	4	4
CC(Oc1ccccc1)C(=O)Nc1nnc2n1CCS2 (stereo unspecified)	4	1	1	0	-5
CCC(=O)Nc1cc(-c2nc3ccccc3s2)c(Cl)cc1Cl	4	2	-4	0	-3
Cc1cccc(N2CCN(C(=O)CCCn3c(=O)[nH]c4ccsc4c3=O)CC2C)c1 (stereo unspecified)	3	-1	4	1	-3
CCCNC(=O)CSc1nc2nc(C)c(Cc3ccccc3Cl)c(C)n2n1	1	0	6	-1	0
COC(=O)c1ccc(C(=O)OC)c(NC(=O)CSCc2ccc(Br)cc2)c1	-42*	1	7	33*	-3
CC(C)NCCCCOc1ccc(Br)cc1Cl	-25	-1	8	50*	-5
CC1CN(C2CCN(C(=O)c3ccccc3)CC2)CC(C)O1 (stereo unspecified)	-31*	0	17	1	-1
COc1ccc(-c2nc(C)c(CCNC(=O)c3ccccc3Br)s2)cc1OC	-12	0	3	0	-6
COc1ccc(OCc2nc3ccccc3n2Cc2ccccc2Cl)cc1	-1	0	1	16	-4
CSc1ccc(CN2CCC(n3nccc3NC(=O)c3ccccc3C)CC2)cc1	1	0	1	8	-6
CSc1nnc(N2C(=O)C(O)=C(C(=O)c3ccco3)C2c2ccccc2F)s1 (stereo unspecified)	-1	23	3	98*	2
CS(=O)(=O)Nc1ccc(C(=O)NCc2ccccn2)cc1	15	0	1	6	-9
CCc1nn(CC(=O)NCCC(C)C)c(=O)c2cc3occc3n12	5	-2	1	-2	0
O=C(Nc1ccc(Cl)cc1)N1CCN(c2ccccc2)CC1	-13	0	12	2	-8
COc1cc(C2OC(=O)c3c2ccc(OC)c3OC)ccc1O (stereo unspecified)	-4	0	-4	6	-3
COc1ccc(C2=C(Nc3ccccc3)c3ccccc3C2=O)cc1	-35*	-2	-12	4	-3
Cc1cc(Cl)ccc1NS(=O)(=O)c1cc2[nH]c(=O)c(=O)[nH]c2cc1C	-10	0	3	-1	2
Cc1ccc(NC(=O)c2ccc(F)c(S(=O)(=O)NCCc3ccccc3)c2)cc1F	-30*	2	3	12	-1
Brc1ccccc1OCCNCc1ccccc1	-75*	0	5	13	-16
CC(C)COc1ccc(C(=O)N2CCCCC2CCN2CCCCC2)cc1 (stereo unspecified)	13	0	-1	1	-1
Cc1nc2c(-c3ccccc3)c(C)nn2c(C)c1CCC(=O)NCc1ccc(Cl)cc1	-7	0	9	1	1
Cc1ccc(NC(=O)c2ccc(CN3C(=O)CCn4nc(C)cc43)cc2)c(Cl)c1	-34*	0	-2	1	-3
COc1ccc(NS(=O)(=O)c2cccs2)cc1S(=O)(=O)N1CCCCC1	-4	-1	1	5	6
COc1ccc(C2=NOC(COc3ccc([N+](=O)[O-])cc3)C2)cc1 (stereo unspecified)	-32*	0	1	9	-10
SMILES	D1 antagonist	TRHR ag	TRHR PAM	D1 agonist	D1 potentiator
COc1ccc(NC(=O)NCCN2CCN(c3cc(OC)ccc3OC)CC2)cc1	3	-1	3	3	1
Cc1cc(O)cc2c1C(=O)/C(=C/c1ccco1)O2	-6	-1	0	42*	-4
Cc1ccc2cc(CCNS(=O)(=O)c3ccc(Cl)cc3)c(=O)[nH]c2c1C	-37*	0	-6	-2	-6
CC(c1ccncc1)C(C)c1ccncc1 (stereo unspecified)	5	0	6	6	1
O=C(CN1C(=O)NC2(CCCC2)C1=O)OCCOc1ccccc1	4	0	9	1	0
CS(=O)(=O)c1cccc(-c2nnc(NC(=O)c3ccc4c(c3)OCCO4)o2)c1	-13	0	-3	1	1
COc1ccccc1CCNC(=O)c1ccc(NC(=O)CC2SC(N3CCCCC3)=NC2=O)cc1 (stereo unspecified)	-6	0	-3	0	-5
